Assay results taken from the supplement of paper PMC13380429.
Where a name gives a salt, the structure may show the parent alone.

System: Vero E6 infected with SARS-CoV-2
Assay: inhibition of SARS-CoV-2 cytopathic effect; higher = more antiviral protection, active = above 15
Details: 48 h

Measured: inhibition of SARS-CoV-2 cytopathic effect

N#CCC1(n2cc(-c3ncnc4[nH]ccc34)cn2)CN(C2CCN(C(=O)c3ccnc(C(F)(F)F)c3F)CC2)C1 [itacitinib]
inactive: 1 nM 1.05% | 8.33 nM 1.83% | 100 nM 0.96% | 833.33 nM -0.18% | 10000 nM -3.04%

NS(=O)(=O)c1cc(Cl)c(Cl)c(S(N)(=O)=O)c1 [diclofenamide]
inactive: 1 nM -2.99% | 8.33 nM -2.1% | 100 nM -3.44% | 833.33 nM 0.21% | 10000 nM -2.7%

C[C@H]1CCC/C=C/[C@@H]2C[C@H](O)C[C@H]2[C@H](O)/C=C/C(=O)O1 [brefeldin-A]
inactive: 1 nM 0.16% | 8.33 nM 2.51% | 833.33 nM -3.55% | 10000 nM -4.89%
active: 100 nM 47.2%

C=CC(=O)N1CCC(Oc2cc3c(Nc4ccc(Cl)c(Cl)c4F)ncnc3cc2OC)CC1 [poziotinib]
inactive: 1 nM -7.08% | 8.33 nM -14.9% | 100 nM -15.1% | 833.33 nM -17.3% | 10000 nM -15.7%

COc1cccc2c1C(=O)c1c(O)c3c(c(O)c1C2=O)C[C@@](O)(C(=O)CO)C[C@@H]3O[C@H]1C[C@H](N)[C@@H](O)[C@H](C)O1 [Epirubicin Hydrochloride]
inactive: 1 nM 1.23% | 8.33 nM 1.09% | 100 nM 0.605% | 833.33 nM 1.46% | 10000 nM -4.63%

C[C@H](NC(=O)Cc1cc(F)cc(F)c1)C(=O)N[C@@H]1C(=O)N(C)c2ccccc2-c2ccccc21
inactive: 1 nM -2.68% | 8.33 nM -3.21% | 100 nM -6.27% | 833.33 nM -7.86% | 10000 nM -8.97%
